{"source": "PubChem BioAssay (NCATS)", "note": "Inconclusive results are not listed. Entries that show only a call come without a potency. Activity calls are given as the source filed them. Calls come from the whole dose curve; as a rule, active = well fitted inhibition curve with a large enough effect; inconclusive = small, poorly fitted or top-dose-only effect; inactive = flat fitted curve, though single readings scatter."}
{"biological_target": "Glutathione peroxidase 1 (Homo sapiens) (UniProt P07203)", "sequence (P07203 whole entry, looked up)": "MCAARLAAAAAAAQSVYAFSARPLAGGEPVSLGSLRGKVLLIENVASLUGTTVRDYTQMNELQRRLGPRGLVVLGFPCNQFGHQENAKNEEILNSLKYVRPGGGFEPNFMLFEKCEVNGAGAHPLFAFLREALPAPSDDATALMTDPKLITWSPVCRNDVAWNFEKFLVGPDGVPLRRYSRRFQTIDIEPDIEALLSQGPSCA", "assay": "Primary qHTS Assay for Inhibitors of Recombinant Selenoprotein Glutathione Peroxidase 1 (GPX1) (AID 1845191); note: nearly all actives have a fitted effect of over 65% in size", "conditions": "recombinant GPX1, GR-coupled NADPH fluorescence, 15 min; series mostly up to 48.8 µM", "outline": "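Recombinant GPX1 (10 nM final) was preincubated with compound for 30 min at room temperature, then reacted with 1 mM GSH, 0.5 mM CHP, 0.5 mM NADPH and 100 nM glutathione reductase; NADPH fluorescence (340/450 nm) was read at 0 and 15 min.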"}
{"smiles": "CCC(C)(C)C(=O)O[C@H]1C[C@@H](C)C=C2C=C[C@H](C)[C@H](CC[C@@H]3C[C@@H](O)CC(=O)O3)[C@H]21", "Potency": "inactive"}
{"smiles": "CS(=O)(=O)Oc1ccc2c(NC(N)=O)c(C(=O)c3ccc(Cl)cc3Cl)oc2c1", "Potency": "inactive"}
{"smiles": "Cc1cc([C@@H](C)Nc2ccccc2C(=O)O)c2nc(N3CCOCC3)cc(=O)n2c1", "Potency": "inactive"}
{"smiles": "S=C(NCc1ccc2c(c1)OCO2)N1CCN(c2ncnc3c2oc2ccccc23)CC1", "Potency": "inactive"}
{"smiles": "OCCC#Cc1nc(-c2ccc(F)cc2)c(-c2ccncc2)n1CCCc1ccccc1", "Potency": "inactive"}
{"smiles": "CCC(=O)N[C@H]1CC[C@H](C(=O)N(C)c2ccc(-c3nc4ccccc4o3)cc2)C1", "Potency": "inactive"}
{"smiles": "CC(c1cc2ccccc2s1)N(O)C(N)=O", "note": "(stereo not given)", "Potency": "inactive"}
{"smiles": "COc1ccc(CCN2CCN(CCCc3ccccc3)CC2)cc1OC", "Potency": "inactive"}
{"smiles": "CCOc1cc(C(=O)Nc2ccc(Cl)c(-c3nc4ccccc4[nH]3)c2)cc(OCC)c1OCC", "Potency": "inactive"}
{"smiles": "COc1nc(-c2ccc3c(c2)OCO3)n(-c2ccc(NC(=O)CSc3ccccc3)cc2)n1", "Potency": "inactive"}
{"smiles": "CCCc1nn(C)c2c(=O)[nH]c(-c3cc(S(=O)(=O)N4CCN(C)CC4)ccc3OCC)nc12", "Potency": "inactive"}
{"smiles": "O=C(O)[C@@H](c1ccc(OCc2ccc3ccccc3n2)cc1)C1CCCC1", "Potency": "inactive"}
{"smiles": "CCc1cc(Nc2nccc(-c3c(-c4ccc(OC)c(C(=O)Nc5c(F)cccc5F)c4)nc4ccccn34)n2)c(OC)cc1N1CCC(N2CCN(S(C)(=O)=O)CC2)CC1", "Potency": "inactive"}
{"smiles": "N#Cc1ccc(C(c2ccc(C#N)cc2)n2cncn2)cc1", "Potency": "inactive"}
{"smiles": "Cn1c(=O)c(F)c(Nc2ccc(I)cc2F)c2c(=O)n(C[C@@H](O)CO)cnc21", "Potency": "inactive"}
